Source: PubChem (National Center for Advancing Translational Sciences (NCATS))
HttQ103 aggreg = inhibitors of mutant huntingtin aggregate formation in PC12 cells; AID 1688; Potency, µM (highest dose often 46.1 µM), for the others: at the top dose activity change, negative = inhibition, hits mostly inhibitors; PC12 HttQ103-GFP aggregates, Acumen cytometry, 40 h; 220,000 compounds, 1.1% hits; active means well fitted curve in the direction sought with a large enough effect; inconclusive means small, poorly fitted or top-dose-only effect, or another doubt; inactive means no such curve, though single readings can be large; an effect the other way counts as inactive or inconclusive; further: on the % scale 0 is the no-effect control and ±100 the full control effect; nearly all actives have a fitted effect of over 60% in size
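Huntingtin Q103 exon 1–GFP aggregates in induced PC12 cells (100 nM tebufenozide) were quantified by cytometry from lysates, with compounds dosed in titration.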
HPGD inh = blocks human HPGD enzyme activity; purified HPGD, NADH fluorescence kinetic, PGE2 substrate; Potency, µM, without a hit: at the top dose activity change, negative = inhibition, hits mostly inhibitors; 150,000 compounds, 4.3% hits; AID 894; further: on the % scale 0 is the no-effect control and ±100 the full control effect
Target sequence (P15428 whole entry, looked up): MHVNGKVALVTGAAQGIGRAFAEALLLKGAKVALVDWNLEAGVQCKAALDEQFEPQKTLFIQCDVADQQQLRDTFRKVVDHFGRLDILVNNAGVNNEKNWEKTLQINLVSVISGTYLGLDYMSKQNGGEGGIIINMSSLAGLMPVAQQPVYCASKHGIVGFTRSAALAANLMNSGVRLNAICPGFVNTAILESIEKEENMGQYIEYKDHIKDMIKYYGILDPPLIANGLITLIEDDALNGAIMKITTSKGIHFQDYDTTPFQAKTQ
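20 nM HPGD preincubated 15 min at room temperature with compound in 50 mM Tris-HCl pH 8, 0.01% Tween 20. Started with 1 mM NAD+ and 30 uM prostaglandin E2; NADH fluorescence (360/450 nm) read 5 times over 30-s intervals, last minus first.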
LMNA splice mod = changes lamin A minigene splicing in HeLa cells. HeLa LMNA splicing GFP/RFP minigene ratio, 48 h. Potency, µM (titrated, usually from 46.1 µM), for inactives: at the highest dose ratio change, negative = inhibition, hits mostly inhibitors. 200,000 compounds, 0.01% hits. AID 1487; active means well fitted inhibition curve with a large enough effect in the signal ratio, with a control signal flat, not every such curve was filed as active; inconclusive means small, poorly fitted or top-dose-only effect, or effect the other way, or a change in a side signal; the % refers to the signal ratio; further: on the % scale 0 is the no-effect control and ±100 the full control effect
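Read-out is the ratio of GFP to DsRed2 object intensity, acquired by 488 nm laser-scanning cytometry on HeLa lamin A-EGFP minigene reporter cells. Compound incubation 48 hrs at 37 °C in Opti-MEM with 2% FBS; DMSO 0.5% final.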
HTT ATP protect = protects HTT-Q103 PC12 cells, measured by ATP; PC12 HTT-Q103 induced, cytoprotection, ATP luminescence, 40 h; Potency, µM (top dose mostly 56.4 µM), without a hit: cytoprotection (ATP increase), most hits filed as activators; 230,000 compounds, 0.14% hits; AID 1471; active means well fitted curve in the direction sought with a large enough effect; inconclusive means small, poorly fitted or top-dose-only effect, or another doubt; inactive means no such curve, though single readings can be large; an effect the other way counts as inactive or inconclusive; further: % of control where 0% means no effect; nearly all actives have a fitted effect of over 45% in size
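PC12 cells stably carrying ecdysone-inducible Htt exon 1 (Q103)–GFP were induced with 100 nM tebufenozide (final) alongside library compounds in a dose series. Cytoprotection was scored as retained ATP by ATPlite luminescence.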
JMJD2E inh = JMJD2E (human) inhibition; B2RXH2; JMJD2E catalytic domain, FDH-coupled NADH fluorescence (FDH is formaldehyde dehydrogenase); Potency, µM (top dose mostly 57.1 µM), inactives show at the top dose activity change, negative = inhibition, most hits filed as inhibitors; 230,000 compounds, 1.6% hits; AID 2147;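 further: 0% = wells with enzyme and -100% = buffer wells without enzyme; nearly all actives have a fitted effect of over 50% in size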
ALDH1A1 inh = ALDH1A1 (human) enzyme inhibition | P00352 | Purified ALDH1A1, NADH fluorescence, propionaldehyde substrate | Potency, µM (highest dose often 75.3 µM), for the others: at the top dose activity, negative = inhibition, most hits filed as inhibitors | 220,000 compounds, 7.3% hits | AID 1030;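 further: plate controls were no enzyme wells and a reference inhibitor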
Target sequence (P00352 whole entry, looked up): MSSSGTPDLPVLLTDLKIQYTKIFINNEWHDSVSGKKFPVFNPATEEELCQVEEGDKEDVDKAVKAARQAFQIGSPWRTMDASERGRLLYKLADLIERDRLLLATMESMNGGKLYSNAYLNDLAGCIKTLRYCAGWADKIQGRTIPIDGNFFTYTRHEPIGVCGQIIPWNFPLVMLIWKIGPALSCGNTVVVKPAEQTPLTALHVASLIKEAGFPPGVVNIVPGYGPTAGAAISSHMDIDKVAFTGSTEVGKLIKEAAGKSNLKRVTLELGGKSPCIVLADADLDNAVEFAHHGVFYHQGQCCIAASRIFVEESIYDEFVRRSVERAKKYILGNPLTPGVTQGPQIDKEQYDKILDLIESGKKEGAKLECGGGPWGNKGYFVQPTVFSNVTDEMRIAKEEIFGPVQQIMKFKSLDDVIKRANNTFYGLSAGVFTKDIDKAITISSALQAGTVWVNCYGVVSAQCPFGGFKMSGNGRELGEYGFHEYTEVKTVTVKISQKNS
Starred values were filed as active, the others as inactive; ? = inconclusive; . = not tested or not shown; ! = repeats disagree; [ ] = another dose, or the depositor's remark. The list is not random: actives were taken first. Their share in the collection is about 9.2%. Unless noted, the call rests on the fitted dose curve; in most records, active means well fitted inhibition curve with a large enough effect (not every such curve was filed as active); inconclusive means small, poorly fitted or top-dose-only effect, or another doubt; inactive means no such curve, though single readings can be large or run the other way. Potency means the concentration at half of the fitted maximal effect.

SMILES	HttQ103 aggreg	HPGD inh	LMNA splice mod	HTT ATP protect	JMJD2E inh	ALDH1A1 inh
c1ccc(CCc2nc3ccccc3[nH]2)cc1	-19.3%[9.22 µM]	.	?	-12.4%[10 µM]	4.1%	4.4%
C[Si](C)(C)Cl	.	-6.5%	.	-3.6%	.	22.4µM*
Cc1nc(NC(C)c2ccccc2)c2oc3ccccc3c2n1 (stereo unspecified)	12.6µM*	-26.3%	?	-29.0%	?	-13.5%
COc1ccc(CC(=S)N2CCOCC2)cc1	7.5%	?	-1.6%	-2.1%[10 µM]	-5.4%	8.91µM*
CC1(C)C(=O)Nc2ccccc2N1C(=O)COC(=O)C1CCCCC1	28.4%	2.3%	-6.2%	1.8%	3.2%	?
O=C(Cn1nc2n(c1=O)-c1ccccc1SC2)N/N=C/c1ccncc1	-2.2%[9.22 µM]	.	.	30.3%[10 µM]	10.5%	.
C/C(=N\Nc1ccc([N+](=O)[O-])cc1[N+](=O)[O-])C(C)(C)C(C(=O)O)C(=O)O	?	-21.1%	-7.4%	-6.5%[10 µM]	?	0.8%
CC(C(=O)N1CCCCCC1)c1ccc([N+](=O)[O-])cc1 (stereo unspecified)	0.6%[9.22 µM]	.	.	15.2%[10 µM]	4.9%	-4.0%
COc1ccc(-c2nc(C#N)c(NCCCN3CCOCC3)o2)cc1	4.3%	?	-8.8%	-13.0%	5.01µM*	?
Cn1cccc1/C=N/n1c(-c2ccccc2)n[nH]c1=S	-5.4%	14.1µM*	14.7%[0.0737 µM]	-14.1%	-9.4%	-13.7%
COc1ccc(NC(=O)COC(=O)CCCc2c[nH]c3ccccc23)cc1	-4.8%	-23.7%	-1.2%	28.6%	13.2%	8.91µM*
COc1ccc(CNC(=O)c2cnn(-c3ccc(C)cc3)c2-n2cccc2)cc1OC	.	.	17.5%[46 µM]	.	.	.
O=c1/c(=C/c2ccco2)sc2n1CN(c1cccc(Br)c1)CN=2	-23.3%	25.1µM*	2.8%	-3.4%	?	?
O=C1C(=C(c2ccccc2)c2ccccc2)Nc2ccccc21	-2.7%	-3.6%	?	-18.1%	6.1%	0.708µM*
COc1ccc(-n2ncc3c(=O)n(Cc4c(F)cccc4Cl)cnc32)cc1	26.6%[9.22 µM]	.	.	11.7%[10 µM]	?	28.2µM*
O=C(CSc1nc2c([nH]c3ccccc32)c(=O)n1-c1ccc(F)cc1)NCc1ccccc1	.	.	24.4%[46 µM]	.	.	.
O=[N+]([O-])c1ccc(NCCCNS(=O)(=O)c2ccccc2)cc1	7.0%[9.22 µM]	.	7.2%[46 µM]	-57.5%	-16.5%	17.8µM*
Cc1ccccc1NC(=O)Cn1cc(S(=O)(=O)N2CCCC2)c(S(=O)(=O)N2CCCC2)c1	.	.	-6.2%[46 µM]	.	.	.
CC(C)N(C(=O)COC(=O)c1cncc(Br)c1)C(C)C	7.7%	.	-26.0%[46 µM]	-8.1%	-2.0%	5.6%
COc1ccc(-n2c(=S)[nH]c3cc(C(=O)NC4CCCCC4)ccc3c2=O)c(OC)c1	-18.2%	.	.	-88.3%	4.7%	0.1µM*
COC(=O)c1c(NC(=O)CN2CCC3(O)CCCCC3C2c2ccc(OC)cc2OC)sc(C)c1C (stereo unspecified)	22.6%	20µM*	?	-18.6%[1.9 µM]	-7.7%	2.51µM*
Cc1cc(O)c2c(-c3ccccc3)cc(=O)oc2c1	-25.1%	-14.0%	-6.2%	-5.0%[0.074 µM]	7.4%	?
O=C(CNC(=O)c1ccccc1Br)N/N=C/c1ccccc1O	10µM*	.	.	-107.9%	25.1µM*	-12.2%
c1coc(-c2nn3c(-c4ccco4)nnc3s2)c1	-1.8%	-26.0%	-0.8%	-17.5%	-18.5%	20µM*
CSCCOC(=O)COc1ccc(/C=N/NC(=O)c2nn(C)cc2Cl)cc1	4.3%	3.98µM*	-3.1%	.	-16.2%	6.7%
SMILES	HttQ103 aggreg	HPGD inh	LMNA splice mod	HTT ATP protect	JMJD2E inh	ALDH1A1 inh
CCN1C(=O)c2ccccc2Sc2ccc(NC(=O)COc3ccc(Cl)cc3)cc21	.	.	-27.5%[46 µM]	.	.	.
O=C(NC(Cc1ccccc1)c1nc2ccccc2[nH]1)C1CC(=O)N(c2ccc3c(c2)OCCO3)C1 (stereo unspecified)	-19.8%	-13.2%	0.0%	0.0%	-6.2%	10µM*
CC(C)Cn1c(-c2ccco2)csc1=Nc1cccnc1	-17.2%	-14.9%	17.2%	-4.5%	-12.5%	12.6µM*
CCn1c(SCC(=O)N/N=C(\C)c2ccco2)nnc1-c1ccccc1	.	.	?	.	5.9%	11.2µM*
Cc1nc2cc(NC(=O)COc3ccc(C#N)cc3)ccc2n1-c1ccccc1	-1.0%	-14.4%	?	13.3%	3.7%	11.2µM*
CCOC(=O)c1ccc(NS(=O)(=O)CC)cc1	-6.2%	14.1µM*	-12.0%	-16.5%	0.3%	5.0%
CCC(C)N=Cc1c(Nc2ccccc2)nc2c(C)cccn2c1=O (stereo unspecified)	-39.5%[9.22 µM]	.	.	22.0%[10 µM]	-0.4%	.
CCCC[C@@H](C=O)NC(=O)[C@H](CC(C)C)NC(=O)OCc1ccccc1	.	.	.	-97.8%	.	-14.8%
C=CCNc1nc2c(c(=O)n(C)c(=O)n2C)n1CCCCCC	?	-14.7%	?	-41.6%[10 µM]	-4.1%	3.4%
O=C(Nc1nc(-c2ccccc2)ns1)c1ccc(Cl)cc1	.	.	-11.4%[46 µM]	.	.	.
O=C(CN1CCC(c2nc3ccccc3s2)CC1)N1CCCCC1	16.9%	.	.	-87.4%	-5.0%	?
COc1ccc(NC(=S)NC(NC(=O)c2cccc3ccccc23)C(Cl)(Cl)Cl)c([N+](=O)[O-])c1 (stereo unspecified)	?	-13.2%	?	13.4%[10 µM]	-29.4%	28.2µM*
CC(C)COP(=O)(c1ccc(N(C)C)cc1)C(O)c1cccnc1 (stereo unspecified)	-4.3%[9.22 µM]	.	.	-3.0%[10 µM]	-1.7%	.
COC(=O)c1cccc(NC(=O)CCc2ccccc2)c1	-1.8%	25.1µM*	6.7%	6.9%[10 µM]	-1.5%	25.1µM*
O=C(CNC(=O)C1COc2ccccc2O1)N/N=C/c1ccc(O)cc1O (stereo unspecified)	?	-21.3%	?	.	28.2µM*	?
Nc1ncnc2c1nc(Br)n2C1O[C@H]2COP(=O)(O)O[C@@H]2C1O (stereo partly specified)	.	-6.1%	?	.	1.4%	3.3%
CN(C)c1ncnc2ccc(-c3cccc(C#N)c3)cc12	.	.	?	-84.8%	.	31.6µM*
CC(C)CNC(=O)CCCc1c[nH]c2ccccc12	16.4%	14.1µM*	2.1%	-2.4%	-5.3%	-1.5%
O=C(Cn1nnc(-c2ccccc2-n2cnnn2)n1)NCc1ccccc1	-9.8%	-16.3%	-5.2%	-8.1%[10 µM]	2.2%	10µM*
CC(=O)Nc1ccc(N2C(=O)CC(Sc3nc4ccccc4s3)C2=O)cc1 (stereo unspecified)	10.8%[9.22 µM]	.	.	-27.2%	-10.3%	0.708µM*
COC(=O)c1ccc(NC(=O)CSc2ccccn2)cc1	7.2%	11.2µM*	-2.3%	-1.4%	-0.4%	?
C=CCn1c(SCC(=O)Nc2cc3oc4ccccc4c3cc2OC)nnc1-c1cnccn1	-20.0%	.	-0.8%	1.2%	?	28.2µM*
N#CC1=C(N)n2c(s/c(=C\c3ccco3)c2=O)=C(C#N)C1c1ccco1 (stereo unspecified)	2.0%	-24.0%	-2.9%	-16.6%[10 µM]	?	22.4µM*
Cc1ccc(C)c(N2CCN(c3nnnn3-c3ccccc3)CC2)c1	-29.6%	-5.8%	-2.0%	-19.0%	-1.0%	-12.4%
CN1C[C@@H](C(=O)N[C@]2(C)O[C@]3(O)[C@H]4CCCN4C(=O)[C@H](Cc4ccccc4)N3C2=O)C[C@H]2c3cccc4[nH]cc(c34)C[C@@H]21	.	.	.	-19.3%[1.9 µM]	.	.
COc1ccc(CCNC(=O)C(=O)NCCOc2ccccc2)cc1OC	-2.3%	-14.9%	0.5%	23.3%[10 µM]	3.5%	3.98µM*
